The text below walks through data of PubChem BioAssay.

Results filed as inconclusive are left out. Calls of active or inactive are those of the source.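 How the source made its calls, unless noted: active means inhibition above the screen-wide mean plus 3 SD, about 51%; inactive means the rest.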

Test [1] in a line: yeast TOR pathway RPL19A-GFP modulators, primary screen, cell-based, S. cerevisiae, multiplex flow cytometry (AID 1862; in the data active means percent of DMSO control GFP below about 86%;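 further: lower values mimic rapamycin by blocking the RPL19A rise seen in DMSO cells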). Particulars: S. cerevisiae RPL19A-GFP strain, flow cytometry fluorescence, 3 h; at 10 µM; stronger effect = lower value. A general note: In flow cytometry, cells or beads pass a laser one at a time.
Test [2] in a line: modulators of MEP2-GFP levels in yeast, primary screen, S. cerevisiae, multiplex flow cytometry (AID 1867;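 active means GFP response, as percent of the DMSO control, above the screen-wide mean plus 3 SD, about 139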;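 further: median GFP channel fluorescence of barcode-gated MEP2-GFP cells measured by flow cytometry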). Particulars: S. cerevisiae MEP2-GFP strain, 3 h, at 10 µM, stronger effect = higher value, 100% means same as DMSO wells.
Test [3] in a line: modulators of CIT2-GFP expression in yeast, primary screen, S. cerevisiae, GFP fusion, multiplex flow cytometry (AID 1870;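 active means percent response above a set limit, the screen-wide mean plus 3 SD, cut at about 130% in these data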;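 further: barcoded CIT2-GFP strain pooled with four other GFP strains with rapamycin as positive control; median GFP fluorescence per well over plate mean of DMSO wells so 100% = DMSO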). Conditions: 3 h, at 10 µM, stronger effect = higher value.
Test [4] in a line: modulators of LAP4-GFP expression in yeast, primary screen, S. cerevisiae, multiplex flow cytometry (AID 1873;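 active means GFP signal, as percent of the solvent control, above the screen mean plus 3 SD, about 149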). Particulars: 3 h, at 10 µM, stronger effect = higher value.
A short description of test [5]: modulators of AGP1-GFP expression in yeast TOR pathway, primary screen, cell-based, multiplex flow cytometry, S. cerevisiae (AID 1887;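 active means GFP signal above the screen-wide mean plus 3 SD, that is over about 124.5% of the solvent control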;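 further: AGP1-GFP fusion strain of S. cerevisiae within a five-strain barcoded multiplex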). Particulars: 3 h, at 10 µM, stronger effect = higher value.
A short description of test [6]: inhibitors of CD8+ T cell-vesicle binding, pilot screen, LFA-1/ICAM-1 modulator project, MLPCN validation set, flow cytometry (AID 2523;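 active means response below a set limit, under 55% cells CD8-positive and vesicle-bound, and CD8 cells' 90th-percentile brightness under 279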;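 on vesicle binding response: mean PE anti-B7-1 fluorescence of CD8+ cells relative to row control; 100% = QL9-loaded vesicles with DMSO vehicle in the same plate row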). Particulars: 2C mouse CD8+ T cells, at 7 µM, stronger effect = lower value; double positive events: measured here: CD8+/vesicle+ event percentage.
Test [7] has as its target Integrin beta-1 (Homo sapiens) + Integrin alpha-4 (Homo sapiens) (UniProt P13612+P05556). Nature of the test: inhibition of HUTS-21 binding to VLA-4, pilot screen, VLA-4 allosteric modulator project, U937 cells, HUTS-21 mAb, flow cytometry, validation set (AID 2674;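 active means inhibition above 50%, about 3 SD of the validation set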;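 further: antibody binding induced by the VLA-4 ligand LDV present at three times its Kd; 0% = LDV ligand with antibody and no compound and 100% = antibody without LDV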). Conditions: HUTS-21 LIBS mAb binding, at 6.7 µM, stronger effect = higher value, binding induced by LDV ligand.
Test [8] in a line: superoxide lowering in aged yeast cells, pilot screen, validation compound set (AID 2706;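 active means superoxide response below 65% of plate, a cut near 3 SD across the whole screen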;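 further: yeast exposed to compound for one week at 30 degrees C before staining; 100% = mean of all compound wells on the same plate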). Conditions: S. cerevisiae aging, superoxide DHE fluorescence; at 10 µM, stronger effect = lower value.
Test [9] has as its target Beta-adrenergic receptor kinase 1 (Homo sapiens) (UniProt P25098). Nature of the test: GRK2 binders displacing RNA aptamer, biochemical, validation, human GRK2, bead flow cytometry (AID 488806;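 active means aptamer binding inhibition above 30%, about 3 SD of noise from non-fluorescent compounds; inactive means inhibition at or below 30%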). Particulars: bead-bound GRK2, FAM-aptamer displacement, at 10 µM, stronger effect = higher value.
In test [10] the target is AP-2 complex subunit beta (Homo sapiens) (UniProt P63010). In words: inhibitors of arrestin peptide binding to AP2, pilot screen, biochemical, validation set, GST-AP2 beads, flow cytometry (AID 504541;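 active means inhibition above 54%, about 3 SD of non-fluorescent compounds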;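 further: AP2 carries R879A mutation and is captured from E. coli lysate; bead-bound FITC arrestin peptide fluorescence measuring arrestin peptide binding to AP2; 0% = DMSO wells and 100% = excess unlabeled arrestin peptide control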). Particulars: FITC arrestin peptide, at 10 µM, stronger effect = higher value, AP2 beta2 appendage fragment, R879A mutant.
Sequence of AP-2 complex subunit beta (Homo sapiens) (P63010 whole entry, looked up, the tested form may be a part, one chain of several): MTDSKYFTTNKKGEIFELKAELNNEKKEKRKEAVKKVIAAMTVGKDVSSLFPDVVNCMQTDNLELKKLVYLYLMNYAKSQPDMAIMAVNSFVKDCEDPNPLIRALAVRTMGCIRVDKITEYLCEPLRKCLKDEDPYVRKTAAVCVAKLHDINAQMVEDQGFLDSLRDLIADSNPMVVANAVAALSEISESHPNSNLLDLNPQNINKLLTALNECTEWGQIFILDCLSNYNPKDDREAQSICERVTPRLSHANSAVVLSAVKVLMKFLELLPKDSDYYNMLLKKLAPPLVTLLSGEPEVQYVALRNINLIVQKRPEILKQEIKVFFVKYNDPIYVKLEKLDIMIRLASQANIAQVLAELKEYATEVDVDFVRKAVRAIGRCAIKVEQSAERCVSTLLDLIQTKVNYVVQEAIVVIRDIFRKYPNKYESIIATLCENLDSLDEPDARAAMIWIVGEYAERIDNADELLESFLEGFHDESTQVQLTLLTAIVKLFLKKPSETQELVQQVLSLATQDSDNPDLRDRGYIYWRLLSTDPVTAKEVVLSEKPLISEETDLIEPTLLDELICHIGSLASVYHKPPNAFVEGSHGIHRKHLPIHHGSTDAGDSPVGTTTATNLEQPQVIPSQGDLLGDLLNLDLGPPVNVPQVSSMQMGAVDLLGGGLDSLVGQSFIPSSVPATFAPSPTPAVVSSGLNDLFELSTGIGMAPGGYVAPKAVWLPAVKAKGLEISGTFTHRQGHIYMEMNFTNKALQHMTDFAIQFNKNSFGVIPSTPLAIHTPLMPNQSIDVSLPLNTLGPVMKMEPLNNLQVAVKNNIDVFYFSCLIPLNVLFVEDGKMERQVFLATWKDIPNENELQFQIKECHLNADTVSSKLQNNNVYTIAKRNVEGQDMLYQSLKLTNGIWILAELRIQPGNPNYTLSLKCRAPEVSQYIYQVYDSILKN
Test [11] in a line: yeast V-ATPase proton transport modulators, S. cerevisiae, pHLuorin, HTS validation (AID 504600; in the data active means response above about 15%;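 further: plate controls were DMSO for no effect and reference compound for full effect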). Conditions: S. cerevisiae pHLuorin cytosolic pH, at 10 µM, stronger effect = higher value.
For test [12], the system named is anti-desmoglein-3 scFv antibody binding to human DSG3. Nature of the test: inhibitors of anti-DSG3 scFv binding to DSG3, pilot screen, biochemical, validation compound set, bead-based, flow cytometry (AID 588368;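 active means binding below the plate cutoff, the plate median minus 3 SD, with a reading above zero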;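 further: signal is the median channel fluorescence of bead-bound GFP antibody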). Particulars: Protein G beads, DSG3-Fc, scFv-GFP binding, at 10 µM, stronger effect = lower value.
A short description of test [13]: inhibitors of fungal efflux pumps CDR1, CDR2, MDR1, pilot screen, validation compound set, multiplex, phenotypic (AID 588506;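 active means efflux inhibition above 0.42, the validation set average plus 4 SD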;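 further: Nile Red retained in cells so higher fluorescence means more efflux inhibition; 0 = negative control wells and 1 = enniatin B 25 µM full block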). Conditions: S. cerevisiae pump-expressing triplex, Nile Red efflux flow cytometry; at 10 µM; stronger effect = higher value; the pumps come from Candida albicans.
For test [14], the target named is ATP-binding cassette sub-family B member 6 (Homo sapiens) (UniProt Q9NP58). In words: ABCB6 transporter inhibitors, pilot screen, K562-ABCB6 cells, flow cytometry, validation set (AID 588550).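 Further: 0% = DMSO wells and 100% = benzethonium chloride 70 µM positive control.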 Particulars: K562-ABCB6 porphyrin accumulation, 1 h, at 10 µM, stronger effect = higher value.
Sequence of ATP-binding cassette sub-family B member 6 (Homo sapiens) (Q9NP58 whole entry, looked up): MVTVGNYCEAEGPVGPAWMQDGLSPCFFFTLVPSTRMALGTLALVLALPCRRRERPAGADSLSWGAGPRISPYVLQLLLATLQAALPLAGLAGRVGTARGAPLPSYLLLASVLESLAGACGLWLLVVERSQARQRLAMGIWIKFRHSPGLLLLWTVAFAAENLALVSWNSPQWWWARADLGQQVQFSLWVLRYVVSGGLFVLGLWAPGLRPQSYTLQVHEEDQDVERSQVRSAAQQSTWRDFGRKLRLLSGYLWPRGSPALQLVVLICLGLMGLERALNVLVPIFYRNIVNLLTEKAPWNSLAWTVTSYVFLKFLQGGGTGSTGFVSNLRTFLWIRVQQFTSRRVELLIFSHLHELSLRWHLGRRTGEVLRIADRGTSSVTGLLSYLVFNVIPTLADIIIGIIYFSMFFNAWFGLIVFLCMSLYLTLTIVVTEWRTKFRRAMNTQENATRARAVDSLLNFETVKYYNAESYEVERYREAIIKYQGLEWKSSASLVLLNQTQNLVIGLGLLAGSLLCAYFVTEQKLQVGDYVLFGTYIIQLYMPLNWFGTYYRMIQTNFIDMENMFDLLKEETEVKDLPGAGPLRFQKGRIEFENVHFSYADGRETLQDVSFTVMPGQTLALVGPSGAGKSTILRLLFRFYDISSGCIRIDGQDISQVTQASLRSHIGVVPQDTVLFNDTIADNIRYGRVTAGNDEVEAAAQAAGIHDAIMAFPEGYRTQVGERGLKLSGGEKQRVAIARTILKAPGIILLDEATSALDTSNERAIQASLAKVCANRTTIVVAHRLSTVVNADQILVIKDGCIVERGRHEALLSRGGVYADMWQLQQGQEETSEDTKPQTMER
The nature of test [15]: promoters of myeloid differentiation in arrested cells, primary screen, cell-based, GFP/MAC1 double positive, flow cytometry, validation set (AID 588685;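 active means differentiation response of at least 50%, scaled between solvent and reference control, from cells with both markers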;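 further: compound exposure lasts four days before antibody staining and flow analysis; 0% = DMSO wells and 100% = 5 µM fulvestrant positive control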). Conditions: ER-HoxA9 marrow cells, stronger effect = higher value, normalized: vehicle 0, fulvestrant 100.

Sequence of Integrin beta-1 (Homo sapiens) + Integrin alpha-4 (Homo sapiens) (P05556 whole entry, looked up): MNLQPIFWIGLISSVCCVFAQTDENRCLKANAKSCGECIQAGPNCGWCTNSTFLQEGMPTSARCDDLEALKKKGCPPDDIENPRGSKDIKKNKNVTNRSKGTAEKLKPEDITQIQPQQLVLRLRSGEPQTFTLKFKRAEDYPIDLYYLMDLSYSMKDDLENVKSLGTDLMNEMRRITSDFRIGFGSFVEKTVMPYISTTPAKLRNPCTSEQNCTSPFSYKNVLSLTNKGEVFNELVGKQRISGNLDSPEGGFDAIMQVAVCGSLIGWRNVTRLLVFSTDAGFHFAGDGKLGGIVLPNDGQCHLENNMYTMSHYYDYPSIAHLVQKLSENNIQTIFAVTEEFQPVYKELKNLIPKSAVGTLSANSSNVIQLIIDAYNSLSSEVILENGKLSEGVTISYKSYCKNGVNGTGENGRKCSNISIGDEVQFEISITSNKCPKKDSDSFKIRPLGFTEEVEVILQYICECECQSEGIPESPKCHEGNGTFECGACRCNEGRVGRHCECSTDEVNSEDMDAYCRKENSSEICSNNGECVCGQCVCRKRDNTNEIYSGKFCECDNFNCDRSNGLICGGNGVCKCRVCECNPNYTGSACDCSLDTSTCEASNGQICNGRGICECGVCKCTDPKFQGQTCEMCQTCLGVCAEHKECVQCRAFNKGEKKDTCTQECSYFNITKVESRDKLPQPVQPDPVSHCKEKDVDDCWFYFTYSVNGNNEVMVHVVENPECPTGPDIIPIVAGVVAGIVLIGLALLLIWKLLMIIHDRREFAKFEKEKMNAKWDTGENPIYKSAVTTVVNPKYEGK
Sequence of Integrin beta-1 (Homo sapiens) + Integrin alpha-4 (Homo sapiens) (P13612 whole entry, looked up): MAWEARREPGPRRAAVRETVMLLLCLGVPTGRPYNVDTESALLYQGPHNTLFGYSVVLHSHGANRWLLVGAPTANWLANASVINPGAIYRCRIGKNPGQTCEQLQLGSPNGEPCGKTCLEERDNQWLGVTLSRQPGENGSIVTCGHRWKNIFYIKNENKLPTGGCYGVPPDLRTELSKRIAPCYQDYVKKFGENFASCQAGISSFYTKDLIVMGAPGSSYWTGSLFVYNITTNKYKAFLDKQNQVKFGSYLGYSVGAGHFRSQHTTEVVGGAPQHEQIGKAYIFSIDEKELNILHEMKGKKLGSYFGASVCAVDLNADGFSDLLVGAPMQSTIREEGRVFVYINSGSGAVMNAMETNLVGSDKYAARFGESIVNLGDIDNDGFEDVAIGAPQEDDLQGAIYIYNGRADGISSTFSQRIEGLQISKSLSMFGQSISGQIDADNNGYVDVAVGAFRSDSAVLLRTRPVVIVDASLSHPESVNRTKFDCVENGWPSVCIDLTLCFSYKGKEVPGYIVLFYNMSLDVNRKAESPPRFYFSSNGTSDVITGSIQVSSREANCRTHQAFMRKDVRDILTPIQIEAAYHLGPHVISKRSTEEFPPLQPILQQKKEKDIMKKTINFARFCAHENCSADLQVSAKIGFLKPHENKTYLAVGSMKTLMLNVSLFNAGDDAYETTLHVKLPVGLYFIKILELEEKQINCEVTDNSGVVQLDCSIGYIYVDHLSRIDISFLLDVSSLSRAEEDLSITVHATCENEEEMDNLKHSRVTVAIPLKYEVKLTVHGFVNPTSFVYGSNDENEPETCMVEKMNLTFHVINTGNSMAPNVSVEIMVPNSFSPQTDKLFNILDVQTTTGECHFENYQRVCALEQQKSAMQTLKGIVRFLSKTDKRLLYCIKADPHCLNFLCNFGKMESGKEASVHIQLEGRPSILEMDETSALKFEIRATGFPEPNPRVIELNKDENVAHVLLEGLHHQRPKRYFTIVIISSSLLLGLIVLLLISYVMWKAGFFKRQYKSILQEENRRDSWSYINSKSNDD
Sequence of Beta-adrenergic receptor kinase 1 (Homo sapiens) (P25098 whole entry, looked up): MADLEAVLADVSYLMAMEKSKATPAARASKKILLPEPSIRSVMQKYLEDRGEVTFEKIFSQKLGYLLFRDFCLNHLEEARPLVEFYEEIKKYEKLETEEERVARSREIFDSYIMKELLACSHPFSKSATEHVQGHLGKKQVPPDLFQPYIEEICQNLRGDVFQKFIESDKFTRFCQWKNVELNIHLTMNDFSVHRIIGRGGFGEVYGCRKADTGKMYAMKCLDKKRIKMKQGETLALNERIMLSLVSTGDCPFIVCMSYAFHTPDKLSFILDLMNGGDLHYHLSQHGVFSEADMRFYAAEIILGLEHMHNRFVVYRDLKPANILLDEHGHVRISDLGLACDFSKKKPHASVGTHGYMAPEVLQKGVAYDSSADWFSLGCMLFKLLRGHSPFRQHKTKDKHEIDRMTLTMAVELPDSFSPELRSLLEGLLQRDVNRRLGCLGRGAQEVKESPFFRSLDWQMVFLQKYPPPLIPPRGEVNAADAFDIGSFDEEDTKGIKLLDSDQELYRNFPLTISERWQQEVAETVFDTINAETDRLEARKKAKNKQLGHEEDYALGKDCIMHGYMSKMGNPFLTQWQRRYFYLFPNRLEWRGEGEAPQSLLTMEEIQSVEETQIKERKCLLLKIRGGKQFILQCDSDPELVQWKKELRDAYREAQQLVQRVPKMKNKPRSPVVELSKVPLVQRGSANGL

As a reminder, the inhibition is the change of the read-out against control, counted positive when it falls. For the compound `COC(=O)c1cc(=O)c2ccc(OC)cc2o1`, the percent of DMSO control GFP in test [1] is 99.1% (inactive). Further, the GFP response vs DMSO in test [2] is 97.9% (inactive); in [4], 100% (inactive). Besides, in [3], the percent response of DMSO control is 111% (inactive). Moreover, the GFP response, % of DMSO in test [5] is 90.9% (inactive). The compound also registered a double positive events in test [6] of 52.9%. For the same compound, the vesicle binding response in test [6] was 152% (inactive). The values for the inhibition in test [7], in test [10] and in test [14] were 17.5% (inactive), -3.93% (inactive) and 6% (inactive), respectively. Moreover, the superoxide response (% of plate) in test [8] is 94.7% (inactive). For the same compound, in test [9], the aptamer binding inhibition is 1% (inactive). In test [11], the response was 37.7% (active). Besides, in test [12], the binding (% of control) is 101% (inactive). In addition, the efflux inhibition (fraction of control) in test [13] was 0.03 (inactive). The differentiation response in [15] was -11.5% (inactive).
Take `CN1C(=O)C(O)(CC(=O)c2ccccc2O)c2cc(Br)ccc21` (stereo not given): in test [1], the percent of DMSO control GFP is 100% (inactive). For the same compound, the GFP response vs DMSO in test [2] was 107% (inactive); in [4], 115% (inactive). The percent response of DMSO control in [3] is 109% (inactive). Also, the GFP response, % of DMSO in test [5] is 106% (inactive). The double positive events in test [6] stood at 57.7%. The vesicle binding response in [6] is 199% (inactive). For the same compound, the values for the inhibition in [7], in [10] and in [14] were 16.6% (inactive), 4.33% (inactive) and 9% (inactive), respectively. Besides, the superoxide response (% of plate) in test [8] is 101% (inactive). In test [9], the aptamer binding inhibition is 0% (inactive). The response in test [11] was 0.66% (inactive). The binding (% of control) in [12] is 99% (inactive). Besides, the efflux inhibition (fraction of control) in test [13] was -0.09 (inactive). In test [15], the differentiation response is 7.87% (inactive).
Regarding `CC(CCc1ccccc1)NCC(O)c1ccc(O)c(C(N)=O)c1` (stereo not given), the percent of DMSO control GFP in [1] is 99.5% (inactive). Also, the values for the GFP response vs DMSO in test [2] and in test [4] were 98.9% (inactive) and 109% (inactive), respectively. Moreover, in [3], the percent response of DMSO control was 107% (inactive). In addition, the GFP response, % of DMSO in [5] was 105% (inactive). In addition, the double positive events in test [6] amounted to 52.5%. Further, in [6], the vesicle binding response is 175% (inactive). In addition, the results for the inhibition in test [7], in test [10] and in test [14] were -2.11% (inactive), -4.92% (inactive) and 9% (inactive), respectively. In addition, the superoxide response (% of plate) in [8] was 97.6% (inactive). Also, in test [9], the aptamer binding inhibition is 0% (inactive). Further, the response in test [11] was -3.48% (inactive). For the same compound, the binding (% of control) in [12] was 101% (inactive). In test [13], the efflux inhibition (fraction of control) was -0.2 (inactive). For the same compound, in test [15], the differentiation response was -6.66% (inactive).
On to `COc1ccc2cc(CCC(C)=O)ccc2c1`, for which, in test [1], the percent of DMSO control GFP is 101% (inactive). For the same compound, the GFP response vs DMSO in test [2] is 103% (inactive); in test [4] it was 101% (inactive). Further, the percent response of DMSO control in [3] was 93% (inactive). In test [5], the GFP response, % of DMSO was 85.2% (inactive). The same compound displayed a double positive events in test [6] of 55.4%. For the same compound, in [6], the vesicle binding response is 150% (inactive). Further, the inhibition is 2.56% (inactive) in [7], -2.69% (inactive) in [10] and 4% (inactive) in test [14]. Besides, the superoxide response (% of plate) in [8] is 86.7% (inactive). Moreover, the aptamer binding inhibition in test [9] was 2% (inactive). In test [11], the response is -0.19% (inactive). Further, in test [12], the binding (% of control) was 108% (inactive). The efflux inhibition (fraction of control) in [13] was 0.63 (active). The differentiation response in test [15] was 0% (inactive).
For `COc1cc2nc(N3CCN(C(=O)C4COc5ccccc5O4)CC3)nc(N)c2cc1OC` (stereo not given), in test [1], the percent of DMSO control GFP is 101% (inactive). Besides, the GFP response vs DMSO in [2] is 108% (inactive); in test [4], 110% (inactive). Further, in test [3], the percent response of DMSO control was 104% (inactive). The GFP response, % of DMSO in [5] was 116% (inactive). Further, the double positive events in test [6] was 61.4%. Besides, in [6], the vesicle binding response is 203% (inactive). For the same compound, the inhibition in [7] is -8.78% (inactive); in [10], 26.5% (inactive); in test [14], -6% (inactive). Also, the superoxide response (% of plate) in test [8] was 57.2% (active). Further, the aptamer binding inhibition in test [9] was 1% (inactive). The response in test [11] was -4.66% (inactive). Moreover, the binding (% of control) in [12] is 108% (inactive). Besides, the efflux inhibition (fraction of control) in [13] is 0 (inactive). Besides, the differentiation response in test [15] is 3.88% (inactive).
